In all, about 360,000 compounds went through this assay and about 270 (0.075%) were called active. The call rests on the fitted dose curve; in most records, active means well fitted activation curve with a large enough effect; inconclusive means small, poorly fitted or top-dose-only effect; inactive means no such curve, though single readings can be large or run the other way. For the sample, actives were picked, then their nearest neighbours and some compounds at random.
molecular target: Rap guanine nucleotide exchange factor 3 (Homo sapiens) (UniProt O95398); experiment: qHTS for Agonist of cAMP-regulated guanine nucleotide exchange factor 3 (EPAC1): primary screen; conditions: biochemical assay; series mostly up to 154 µM; further: nearly all actives have a fitted effect of over 60% in size
From the text: In multi-cellular eukaryotic organisms, the effects of cAMP are transduced by two ubiquitously-expressed intracellular cAMP receptors, the classic protein kinase A/cAMP-dependent protein kinase (PKA/cAPK) and the more recently discovered exchange protein directly activated by cAMP/cAMP-regulated guanine nucleotide exchange factor (EPAC/cAMP-GEF). Both PKA and EPAC are ubiquitously expressed in all tissues, and an increase in intracellular cAMP levels will lead to the activation of both PKA and EPAC. Therefore, careful dissections of the individual role and relative contribution of EPAC and PKA within the overall cAMP signaling in various model systems are critical for further elucidating the mechanism of cAMP signaling. To date no EPAC-specific antagonists and agonist, as well as isoform-specific agonists have been reported, and developing EPAC-specific pharmacological probes to determine the physiological functions that EPAC play in the overall cAMP-mediated signaling remains a major challenge within the research field. Furthermore, identified regulators of EPAC may lead to new mechanism-based therapeutic strategies specifically targeting the EPAC / cAMP-signaling components as EPAC has been implicated to play important roles in major human pathological conditions such as diabetes, heart disease, and cancer.
This qHTS will be used to screen the Molecular Libraries Small Molecule Repository (MLSMR) as a concentration-titration series using the NCGC unique quantitative screening (qHTS) platform to find activators for EPAC1. In addition, this assay will also be used as a counterscreen for the EPAC2 qHTS. This fluorescent based assay is developed and validated for EPAC1 that measures exchange using EPAC effector Rap1 complex with BODIPY-GDP, a GDP analog with a tethered fluorophores. Activators are identified by monitoring the change in fluorescence signal as the exchanged free BODIPY-GDP has a reduced fluorescence compared to Rap1-bound BODIPY-GDP. Increase in signal (activation) is the desired outcome for the EPAC1 agonist while no activity in this assay is desired for the EPAC2 agonist counterscreen.
[1] de Rooij, J., Zwartkruis, F. J., Verheijen, M. H., Cool, R. H., Nijman, S. M., Wittinghofer, A., and Bos, J.L. (1998) Nature 396, 474-477
NIH Chemical Genomics Center [NCGC]
NIH Molecular Libraries Probe Centers Network [MLPCN]
Assay Submitter (PI): Xiaodong Cheng, The University of Texas Medical Branch
Briefly, three uL of reagents (100 nM EPAC1, 250 nM RAP1B-BODIPY-GDP, 50 uM GDP) were dispensed into a 1536-well Greiner black solid-bottom medium binding assay plate. Controls and test compounds (23 nL) were transferred to the plate via a Kalypsys pin tool equipped with a 1536-pin array. The plates were centrifuged at 1,000 rpm for 15 seconds followed by 5 minute incubation at room temperature. The assay plates were read at 5 minute intervals for 30 minutes in the ViewLux plate reader using 480nm excitation and 540nm emission filters. The results were normalized to the agonist positive control of 6.5 mM cAMP.
Potency means the concentration at half of the fitted maximal effect.

Chain of Rap guanine nucleotide exchange factor 3 (Homo sapiens) (O95398 whole entry, looked up): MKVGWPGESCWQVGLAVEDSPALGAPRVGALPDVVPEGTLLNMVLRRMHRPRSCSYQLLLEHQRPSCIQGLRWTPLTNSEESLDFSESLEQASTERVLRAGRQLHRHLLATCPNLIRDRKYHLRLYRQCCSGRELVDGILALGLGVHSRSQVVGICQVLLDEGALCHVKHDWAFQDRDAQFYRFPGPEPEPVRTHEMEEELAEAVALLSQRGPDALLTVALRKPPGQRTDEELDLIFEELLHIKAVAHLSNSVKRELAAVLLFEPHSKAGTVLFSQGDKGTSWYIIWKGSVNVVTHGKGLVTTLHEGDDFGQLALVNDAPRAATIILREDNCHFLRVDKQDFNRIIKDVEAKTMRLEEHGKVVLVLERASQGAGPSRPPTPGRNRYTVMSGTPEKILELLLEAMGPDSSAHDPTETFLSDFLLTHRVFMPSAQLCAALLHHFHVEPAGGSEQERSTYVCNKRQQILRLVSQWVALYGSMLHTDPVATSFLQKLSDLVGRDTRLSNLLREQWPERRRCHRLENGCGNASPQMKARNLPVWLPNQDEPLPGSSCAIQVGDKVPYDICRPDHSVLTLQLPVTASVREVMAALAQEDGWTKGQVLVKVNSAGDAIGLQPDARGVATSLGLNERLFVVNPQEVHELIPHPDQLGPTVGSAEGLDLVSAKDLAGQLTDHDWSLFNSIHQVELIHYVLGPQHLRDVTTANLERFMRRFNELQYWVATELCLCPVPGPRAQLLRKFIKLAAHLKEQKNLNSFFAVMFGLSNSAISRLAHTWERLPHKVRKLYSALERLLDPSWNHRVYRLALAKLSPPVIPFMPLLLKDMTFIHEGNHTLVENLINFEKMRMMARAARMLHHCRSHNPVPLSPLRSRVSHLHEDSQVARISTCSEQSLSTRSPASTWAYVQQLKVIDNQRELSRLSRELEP

Potency, active:
CCN(CC)c1ccc2oc(=O)c(C)nc2c1 100 µM
CCOC(=O)/C(C#N)=C/c1ccc(N2CCN(Cc3ccccc3)CC2)cc1 89.1 µM
C[n+]1ccc(/C=C/c2c[nH]c3ccccc23)cc1 100 µM
Cc1ccc(CNC(=O)c2cccc3c2C(=O)c2ccc(N4CCC(C)CC4)cc2S3(=O)=O)cc1 89.1 µM
Nc1ccc2nc3c(=O)[nH]c(=S)[nH]c3nc2c1 89.1 µM

Potency, inactive:
Cc1nn2c(NCCN(C)C)c3c(nc2c1-c1ccccc1)CCC3
O=S(=O)(c1ccccc1)c1nc(Cc2ccccc2)oc1N1CCOCC1
Cc1ccc(NC(=O)CN(C)C(=O)COC(=O)c2nccnc2N)cc1
COCC(C)n1c(C)cc(C(=O)CSc2cc(C)c3ccccc3n2)c1C (stereo not drawn)
CC(C)N1CCC(=NNc2ccc([N+](=O)[O-])cc2S(=O)(=O)N2CCOCC2)CC1
O=C(O)CSCNC(=O)CC12CC3CC(CC(C3)C1)C2
CC(C)Cc1ccc(S(=O)(=O)N2CCN(C(=O)c3ccco3)CC2)cc1
COc1ccc(-c2cc(NC=O)c3ncc(-c4ccccc4)n3c2)cc1OC
COC(=O)/C=C(\Oc1ccccc1)C1(O)CCCCC1
CC[C@H](C)C(=O)N[C@H]1CCCN1C(=O)/C=C/c1ccccc1
O=C(NCCC1CCCCN1S(=O)(=O)c1ccccc1)C(=O)NCC1CCCO1 (stereo not drawn)
COC(=O)[C@@]1(C)[C@H]2C(=O)N(Cc3ccccc3)C(=O)[C@H]2[C@H]2CN=C(SCC3CC3)N21
CCOC(=O)c1ccccc1NC(=O)COC(=O)CCC(=O)N1CCOCC1
Cc1ccc(C)c(S(=O)(=O)N2CCCOC2CNC(=O)C(=O)NC2CCCCC2)c1 (stereo not drawn)
COC(=O)CN(c1cccc(C(C)=O)c1)S(C)(=O)=O
CCOC(=O)[C@]12CCCC=C1N(Cc1ccc(Cl)cc1Cl)C(=O)[C@H](CC(=O)N1CCCCC1)C2
Cc1ccccc1NC(=O)C1CCCN(C(=O)NCc2ccccc2)C1 (stereo not drawn)
CO/N=C/c1cn(-c2ccc(Cl)cc2)nn1
Cc1cc(OCC(=O)N(C)c2c(N)n(Cc3ccccc3)c(=O)[nH]c2=O)c(C(C)C)cc1Cl
COc1ccc([N+](=O)[O-])cc1NC(=O)C(C)OC(=O)C1c2ccccc2Oc2ccccc21 (stereo not drawn)
Cc1cc(NC(=O)/C=C/C(=O)N(c2ccccc2C)C(C(=O)NC2CCCC2)c2ccc(F)cc2)no1 (stereo not drawn)
C[C@H]1CN([C@@H](C)CO)C(=O)CCCn2cc(nn2)CO[C@@H]1CN(C)S(=O)(=O)c1cccc(C#N)c1
O=C(C1CCN(c2nnc(-n3cccc3)s2)CC1)N1CCc2ccccc2C1
Cc1cc(C)n2nc(C(=O)N(C)C(c3ccccc3)c3ccccc3)nc2n1
N#C/C(=C\N1CCOCC1)S(=O)(=O)c1ccc(Cl)cc1
CCC1(c2ccccc2)NC(=O)N(CC(=O)Nc2ccccc2C(=O)NC2CCCC2)C1=O (stereo not drawn)
Cc1cccc(CC(=O)N2CCN=C2SCc2ccc([N+](=O)[O-])cc2)c1
CC(=O)Nc1ccc(S(=O)(=O)N(C)CC(=O)NCCC2=CCCCC2)cc1
O=C(c1cnn2ccccc12)N1CCc2ccccc21
COC(=O)C(C(=O)Nc1cccc(C)n1)C1CCCCCC1 (stereo not drawn)
Cn1cnc([N+](=O)[O-])c1Nc1ccccc1O
CCC(C)NC(=O)Cn1nc(C(F)(F)F)c2c1CCC2 (stereo not drawn)
COC(=O)C(Cc1c[nH]c2ccccc12)NC(=O)CCNC(=O)c1ccco1 (stereo not drawn)
O=C(C1=C(O)C(=O)N(CCOCCO)C1c1ccccn1)c1cccs1 (stereo not drawn)
COc1ccc(-n2c(SCC(=O)Nc3ccc4c(c3)OCO4)nnc2C(C)N2CCCCC2)cc1 (stereo not drawn)
COc1cccc(C(=O)N2CCC(n3nccc3NC(=O)C3CCOC3)CC2)c1 (stereo not drawn)
COCC1CCCCN1C(=O)c1cc(COc2ccc(C)c(C)c2)on1 (stereo not drawn)
CC(C)Oc1ccc(C(=O)NC(C)(C)CO)cc1
Cc1ccsc1-c1nc(CSCC(=O)NCCN2CCCC2)c(C)o1
O=C1CCCN2N=C(SCC(=O)Nc3ccc(Br)cc3)SC2=N1
N#CCCn1ncc2ccccc21
O=C(O)CCCCCCCCCC[n+]1ccccc1
CCOC(=O)N1CCC(N(CCOC)C(=O)Nc2ccc(C)c(C)c2)CC1
O=C(O)C1=NN(c2c(F)c(F)cc(F)c2F)C(=O)CC1
C=CCN(CC=C)C(=O)COC(=O)c1n[nH]c2ccccc12
COc1cc(NS(=O)(=O)c2ccc(N/C=C(\C=O)c3nc4cc(Cl)ccc4o3)cc2)nc(OC)n1
COCCCNc1nc2ccccc2nc1NS(=O)(=O)c1ccc(F)cc1
CCOC(=O)c1cc(-c2ccc(F)cc2)n(CC(=O)NCc2ccccn2)c1C
CC(=O)c1ccc(N2CCN(S(=O)(=O)c3c(C)[nH]c(=O)[nH]c3=O)CC2)cc1
O=C(C[C@H]1CC[C@H]2[C@@H](COC[C@H](O)CN2C(=O)c2ccccn2)O1)N1CCN(c2ccccc2)CC1
O=c1cccc(-c2ccc(Br)cc2)o1
Cc1cc([N+](=O)[O-])nn1CC(=O)Nc1ccc(Cc2ccncc2)cc1
O=C(c1ccc(CS(=O)Cc2ccccc2Cl)o1)N1CCN(c2ccccc2)CC1 (stereo not drawn)
COCCn1c(SCC(=O)N2CCCCCC2)nc2c(c1=O)SCC2
COc1ccc(OC)c(NC(=O)c2cc(-c3cc(F)ccc3OCC3CCCO3)n[nH]2)c1 (stereo not drawn)
O=C(O)c1cccnc1NC1CCCC1
O=C1CCC(C(=O)N2CCN(c3ccccc3Cl)CC2)CN1CC1CCCCC1 (stereo not drawn)
OCCN1CCOCCOCCN(CCO)CCN(CCO)CC1
CCCC(=O)OCC(=O)Nc1cc(Cl)ccc1[N+](=O)[O-]
CCCCNC(=O)N1CCCC(N(C)CCc2ccc(OC)c(OC)c2)C1 (stereo not drawn)
Cc1ccc2c(c1)N(CC(=O)N1CCC(O)CC1)C(=O)CO2
C=CCNC(=O)COC(=O)CNC(=O)c1cc(Cl)cc([N+](=O)[O-])c1
Cc1ccc(C(=O)OCC(=O)NCc2cc(C)c(O)c(C)c2)cc1S(=O)(=O)N1CCCCC1
Cc1ccc(S(=O)(=O)N2CCCCC2)cc1C(=O)N(C)CC(=O)Nc1cccc(F)c1
CS(=O)(=O)/C(C#N)=C/c1cccn1S(=O)(=O)c1ccc([N+](=O)[O-])cc1
COc1cccc(-c2ccc3c(c2)S(=O)(=O)c2cccc(C(=O)O)c2C3=O)c1OC
O=C(CSc1nnc2c(n1)[nH]c1ccccc12)NC1CCCCC1
Cc1cc(NC(=O)CN2C(=O)NC(C)(CCc3ccccc3)C2=O)no1 (stereo not drawn)
CCOC(=O)c1cnn2c(SC)ncnc12
CCOc1ccc(-c2n[nH]c(=S)n2/N=C/c2cc3c(cc2[N+](=O)[O-])OCO3)cc1
CCOC(=O)C1CCN(C(=O)CSc2cc(=O)n(C)c3ccccc23)CC1
COc1ccccc1NC(=O)CSc1nnc(CNC(=O)c2ccccc2F)o1
CCc1cccc(CC)c1N1C(=O)CC(Sc2ccccc2N)C1=O (stereo not drawn)
COc1cc(OC)cc(C(=O)NCC(=O)N2CCCCCCC2)c1
O=C(CN1CCc2ccccc2C1)Nc1cccc(S(=O)(=O)N2CCOCC2)c1
CC(Cc1cccs1)NC(=O)c1cccc(Cl)c1 (stereo not drawn)
O=S(=O)(c1cccc(-c2nnc(SC(F)F)n2-c2ccccc2)c1)N1CCCCC1
CC1(C)CC(=O)c2c(n(S(=O)(=O)c3ccccc3)c3ccc(NS(=O)(=O)c4ccccc4)cc23)C1
Cc1cccc(-c2nc(CS(=O)CC(=O)NC(C)CCc3ccccc3)c(C)o2)c1 (stereo not drawn)
CC(=O)Nc1ccc(NC(=O)CN2C(=O)COc3ccc(S(=O)(=O)N4CCCCC4)cc32)cc1
NS(=O)(=O)c1ccc(N=Cc2ccc(Br)s2)cc1
COc1cccc(N2CC(NC(=O)c3ccc4ccccc4c3)CC2=O)c1 (stereo not drawn)
Cn1c(=O)[nH]c(=O)c2c1nc(N(CCO)Cc1ccccc1)n2Cc1ccccc1Cl
COc1cc(C(=O)NCC(c2ccco2)N2CCCC2)ccc1OCc1ccccc1 (stereo not drawn)
CCOC(=O)C1CCN(Cc2ccc(-c3ccccc3)cc2)CC1
Cc1ccc(-c2nc(C)sc2CC(=O)OCC(=O)Nc2c(F)cccc2F)cc1
CC(=O)Nc1ccc(S(=O)(=O)NNC(=O)CCc2ccccc2)cc1
CC(=O)c1cccc(NC(=O)N2CCCC2C(=O)NCCC(C)C)c1 (stereo not drawn)
CCNC(=O)c1cnn(-c2ccccc2)c1-c1ccccc1
CC(NC(=O)CCC(=O)N1CCN(S(=O)(=O)c2ccc(Cl)cc2)CC1)c1ccccc1 (stereo not drawn)
COC(=O)c1ccccc1NC(=O)CSc1nc2c(c(=O)[nH]1)CCC2
CN1CCN(Cc2nc3c(c(=O)n(C)c(=O)n3C)n2Cc2cccc3ccccc23)CC1
NS(=O)(=O)c1cc(C(=O)OCC(=O)NNC(=O)c2ccccc2)ccc1Cl
COc1ccc(NC(=O)NCCN2CCN(c3ccc(C)cc3)CC2)c(Cl)c1
CCn1cc(CN2CCN(CC(C)(C)C)C(CCO)C2)c2ccccc21 (stereo not drawn)
Cc1ccc(CCNC(=O)C2CCN(S(=O)(=O)N3CCCC3)CC2)cc1
O=C(O)C1=C[C@H](c2cccs2)C[C@H](OCCCCO)O1
Cc1ccsc1C(=O)N[C@@H](C)c1nnc2ccccn12

— PubChem BioAssay AID720707 (National Center for Advancing Translational Sciences (NCATS), 2013)
